From PubChem BioAssay come the findings set out here.

The subject of experiment [1] is TRPC4 beta (transient receptor potential cation channel C4), mouse. Description: activators of mouse TRPC4 channel, confirmation, cell-based, Fluo4 calcium, HEK293 TRPC4beta/mu-opioid, duplicates, 10 µM (AID 2426;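 active = fluorescence ratio normalized to control raised more than 50% in primary screen plus both repeat runs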). The following applies: Fluo4 calcium fluorescence, at 10 µM; stronger effect = higher value.
Experiment [2] relates to transient receptor potential cation channel C4 beta (TRPC4), mouse. The experiment in a line: activators of mouse TRPC4 channel, confirmation, cell-based, second round, Fluo4, HEK293 TRPC4beta/mu-opioid, 1 µM (AID 2461;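 active = primary screen active and over 50% activation in each of two duplicate runs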). As to conditions: Fluo4 calcium fluorescence, at 1 µM; stronger effect = higher value.
Experiment [3] relates to TRPC4 (transient receptor potential cation channel C4 beta), mouse. The experiment in a line: positive allosteric modulators of mouse TRPC4, confirmation, cell-based, second round, Fluo-4, HEK293 TRPC4beta/mu-opioid, 1 µM (AID 2554;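 active = primary screen hit whose fluorescence ratio, in both repeats, exceeds the weak agonist control mean by 3 SD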). As to conditions: DAMGO EC20, Fluo-4 calcium flux, at 1 µM; stronger effect = higher value.
For experiment [4], the system named is TRPC4 beta (transient receptor potential cation channel C4), mouse. Description: positive allosteric modulators of mouse TRPC4, confirmation, cell-based, Fluo-4, HEK293 TRPC4beta/mu-opioid (AID 2555;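 active = primary screen hit whose calcium fluorescence ratio, in both repeats, exceeds the weak agonist control mean by 3 SD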). The following applies: DAMGO EC20, Fluo-4 calcium flux, at 10 µM; stronger effect = higher value.
In experiment [5] the target is Short transient receptor potential channel 4 (Mus musculus) (UniProt Q9QUQ5). The experiment in a line: inhibitors of mouse TRPC4 channel, confirmation, cell-based, Fluo4, HEK293 TRPC4beta/mu-opioid (AID 2636;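 active = calcium signal cut by more than 3 SD below the full-agonist control yet still positive, in both repeats and the earlier primary screen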). As to conditions: DAMGO, Fluo4 calcium flux, at 10 µM; stronger effect = higher value.
Sequence of Short transient receptor potential channel 4 (Mus musculus) (Q9QUQ5 whole entry, looked up): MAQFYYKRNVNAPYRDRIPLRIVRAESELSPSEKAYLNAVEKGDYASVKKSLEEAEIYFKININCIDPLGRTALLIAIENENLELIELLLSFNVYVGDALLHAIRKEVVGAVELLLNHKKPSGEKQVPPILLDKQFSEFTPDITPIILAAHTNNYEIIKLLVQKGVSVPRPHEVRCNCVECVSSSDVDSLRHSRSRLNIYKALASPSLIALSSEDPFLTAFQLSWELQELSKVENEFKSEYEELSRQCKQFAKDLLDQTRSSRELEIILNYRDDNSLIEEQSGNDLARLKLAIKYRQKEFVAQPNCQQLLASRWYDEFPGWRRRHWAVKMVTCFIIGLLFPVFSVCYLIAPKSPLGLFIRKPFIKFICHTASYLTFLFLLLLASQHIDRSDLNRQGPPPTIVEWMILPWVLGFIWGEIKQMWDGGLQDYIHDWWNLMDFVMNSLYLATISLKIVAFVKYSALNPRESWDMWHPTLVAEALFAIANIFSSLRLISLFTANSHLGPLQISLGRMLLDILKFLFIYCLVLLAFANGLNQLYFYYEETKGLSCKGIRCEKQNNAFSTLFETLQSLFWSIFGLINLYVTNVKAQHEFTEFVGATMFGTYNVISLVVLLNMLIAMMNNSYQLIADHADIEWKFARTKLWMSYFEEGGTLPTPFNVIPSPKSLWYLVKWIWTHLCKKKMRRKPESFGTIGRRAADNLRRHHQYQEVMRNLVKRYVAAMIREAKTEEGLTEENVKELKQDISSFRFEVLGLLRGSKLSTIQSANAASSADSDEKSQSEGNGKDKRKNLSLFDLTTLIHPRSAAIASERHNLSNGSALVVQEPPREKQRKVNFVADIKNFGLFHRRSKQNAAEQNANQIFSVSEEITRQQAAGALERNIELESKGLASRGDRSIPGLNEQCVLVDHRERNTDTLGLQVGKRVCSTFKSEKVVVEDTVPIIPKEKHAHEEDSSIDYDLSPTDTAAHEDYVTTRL
Experiment [6] shares this target. Description: inhibitors of mouse TRPC4 channel, confirmation, cell-based, second round, Fluo4, HEK293 TRPC4beta/mu-opioid, 1 µM (AID 2637;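 active = calcium signal ratio cut to more than 3 SD under the fully stimulated control mean yet still positive, in both repeats and the primary screen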). The following applies: Fluo4 calcium flux, DAMGO, at 1 µM; stronger effect = higher value.
Experiment [7] has the same target. The experiment in a line: mouse TRPC4 channel activators, dose response, cell-based, HEK293 TRPC4/mu-opioid, Fluo-4 calcium (AID 434937;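 active = primary screen activator hit with a dose response curve and TRPC4 channel activation at any tested dose; inactive = no activation, no dose response, or not a primary hit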).
Experiment [8] shares this target. The experiment in a line: TRPC4 positive allosteric modulators, dose response, cell-based, HEK293 TRPC4/mu-opioid, Fluo-4 calcium, EC20 DAMGO (AID 434941;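 active = earlier screen potentiator hit that boosts the TRPC4 ion channel at some dose, with a dose response; inactive = no potentiation, no dose response, or not a prior hit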;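 also: calcium entry triggered by an EC20 dose of DAMGO at the co-expressed mu-opioid receptor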).
For experiment [9] the target is unchanged. The experiment in a line: mouse TRPC4 channel inhibitors, dose response, cell-based, HEK293 TRPC4/mu-opioid, Fluo-4 calcium (AID 434942).
Experiment [10] addresses Short transient receptor potential channel 6 (Mus musculus) (UniProt Q61143). Description: inhibition of mouse TRPC6 channel, confirmation, selectivity assay for TRPC4 inhibitor project, cell-based, HEK293, membrane potential dye, duplicate (AID 434948;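 active = active in primary screen and both duplicates, each dropping signal beyond three positive-control SD with fluorescence still positive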). As to conditions: HEK293 TRPC6, membrane potential dye fluorescence, at 10 µM, stimulated with maximal-effect acetylcholine; stronger effect = higher value.

Experiment [11] shares this target. The experiment in a line: activation of mouse TRPC6 channel, confirmation, selectivity assay for TRPC4 activator project, cell-based, HEK293, membrane potential dye, duplicate (AID 434950;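 active = membrane potential signal rise above negative control mean plus 3 SD in both duplicates, also active in the earlier TRPC4 screen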;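 as to activation: 0% = buffer only wells and 100% = acetylcholine maximal-effect wells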). As to conditions: HEK293 TRPC6, membrane potential fluorescence, at 10 µM; stronger effect = higher value.
Experiment [12] has the same target. The experiment in a line: TRPC6 potentiation by TRPC4 potentiator hits, confirmation, selectivity assay for TRPC4 potentiator project, HEK293 cells, membrane potential dye, duplicate (AID 434952;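 active = compound raising the membrane signal above positive-control mean plus 3 SD in both repeats, and a primary screen hit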). As to conditions: HEK293 TRPC6, membrane potential dye fluorescence, at 10 µM, maximal acetylcholine added after compound; stronger effect = higher value.
The target of experiment [13] is Short transient receptor potential channel 4 (Mus musculus) (UniProt Q9QUQ5). The experiment in a line: calcium flux activators in TRPC4/5HT1a cells, counter-screen for TRPC4 activator project, cell-based, second counter screen, HEK293 TRPC4/5HT1a, Fluo-4 (AID 434977;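 active = calcium signal rise above buffer-control mean plus 5 SD in both duplicates, and also a hit in the primary screen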;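 as to activation: plate controls were assay buffer for no effect and maximal serotonin response for full effect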). The following applies: Fluo-4 calcium flux, at 10 µM; stronger effect = higher value.
Experiment [14] is described as follows: calcium flux inhibitors in TRPC4/5HT1a cells, confirmation, counter-screen for TRPC4 inhibitor project, cell-based, second counter screen, HEK293 TRPC4/5HT1a, Fluo-4 (AID 434978;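 active = primary screen active whose calcium signal fell more than 3 SD beyond the full-serotonin control mean in both duplicate plates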;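 also: serotonin given first at submaximal then at maximal dose after compound preincubation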). The following applies: Fluo-4 calcium flux, at 10 µM, serotonin added to trigger calcium flux; stronger effect = higher value.
Experiment [15] deals with TRPC4 (mouse), co-expressed with 5HT1a in HEK293. The experiment in a line: calcium flux potentiators in TRPC4/5HT1a cells, confirmation, counter-screen for TRPC4 potentiator project, cell-based, second counter screen, HEK293 TRPC4/5HT1a, Fluo-4 (AID 434979;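 active = signal rise over 3 SD above mean of control wells given weak agonist, in both repeats and first screen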). As to conditions: Fluo-4 calcium flux, at 10 µM, serotonin added at its EC20 dose; stronger effect = higher value.
The nature of experiment [16]: calcium flux activation in mu-opioid HEK293 cells, confirmation, counter-screen for TRPC4 activator project, cell-based, HEK293 mu-opioid receptor line (AID 449723;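 active = hit in primary screen, with calcium signal over 5 SD above buffer well mean in both duplicates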;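 also: counter screen cells carry the mu-opioid receptor alone and lack TRPC4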). The following applies: Fluo-4 calcium fluorescence, at 10 µM; stronger effect = higher value.
The nature of experiment [17]: calcium flux enhancement in mu-opioid HEK293 cells, confirmation, counter-screen for TRPC4 allosteric potentiator project, cell-based, HEK293 mu-opioid receptor line (AID 449724;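 active = calcium signal rise more than 3 SD above the low-dose agonist control mean, in both duplicate plates and the primary screen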;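 also: HEK293 cells carrying mu-opioid receptor only with no TRPC4 channel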). As to conditions: Fluo-4 calcium flux, at 10 µM, compound added before EC20 DAMGO stimulus; stronger effect = higher value.

SMILES strings stand for the structures. For part of these data: Entries with a potency or affinity are not part of this list. Active and inactive are the calls of the source.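 The calls were made as follows, unless noted: active = primary screen inhibitor hit that blocks the TRPC4 channel at some tested dose, yielding a dose curve; inactive = the rest.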

Sequence of Short transient receptor potential channel 6 (Mus musculus) (Q61143 whole entry, looked up): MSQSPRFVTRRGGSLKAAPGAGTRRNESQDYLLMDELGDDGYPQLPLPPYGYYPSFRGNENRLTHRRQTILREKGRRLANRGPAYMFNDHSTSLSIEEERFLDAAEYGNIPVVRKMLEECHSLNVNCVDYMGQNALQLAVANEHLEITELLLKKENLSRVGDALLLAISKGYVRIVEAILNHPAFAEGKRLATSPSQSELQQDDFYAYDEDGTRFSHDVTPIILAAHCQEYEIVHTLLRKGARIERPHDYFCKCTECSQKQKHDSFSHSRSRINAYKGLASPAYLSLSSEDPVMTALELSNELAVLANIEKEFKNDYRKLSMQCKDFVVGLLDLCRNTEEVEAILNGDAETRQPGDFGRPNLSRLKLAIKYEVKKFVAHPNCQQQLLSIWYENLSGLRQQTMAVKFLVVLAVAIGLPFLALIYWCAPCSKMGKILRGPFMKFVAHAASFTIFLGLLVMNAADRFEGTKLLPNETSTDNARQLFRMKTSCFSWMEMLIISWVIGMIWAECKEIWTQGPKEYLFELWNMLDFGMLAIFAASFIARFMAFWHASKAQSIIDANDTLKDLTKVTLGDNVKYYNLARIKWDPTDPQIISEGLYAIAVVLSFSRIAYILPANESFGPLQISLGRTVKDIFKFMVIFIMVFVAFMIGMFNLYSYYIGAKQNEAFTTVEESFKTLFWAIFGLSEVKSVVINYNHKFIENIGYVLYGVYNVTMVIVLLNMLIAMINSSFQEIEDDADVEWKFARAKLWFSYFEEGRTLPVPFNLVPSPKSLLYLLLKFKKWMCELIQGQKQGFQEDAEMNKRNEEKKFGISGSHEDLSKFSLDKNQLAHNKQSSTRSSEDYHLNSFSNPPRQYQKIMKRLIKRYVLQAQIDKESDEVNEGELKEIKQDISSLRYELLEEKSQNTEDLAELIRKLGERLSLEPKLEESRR

As to `OCCN(CCO)c1ncnc2c1sc1nc(N3CCOCC3)c3c(c12)CCCC3`, the outcome in [1], in experiment [2], in [3], in [5], in [6] and in experiment [7] was inactive. Further, the result in experiment [8], in [9], in experiment [10], in experiment [11], in [12] and in [13] was inactive. Also, the outcome in experiment [14], in experiment [16] and in [17] was inactive. Also, the potentiation in [4] is 10% (active); in [15] it was 27.8% (active).

`Cc1cc(OCC(=O)NNC(=S)NC(=O)c2ccc(Br)o2)ccc1Cl`: the outcome in experiment [1], in experiment [2], in [3], in experiment [5], in experiment [6] and in experiment [7] was inactive. Further, the outcome in [8], in [9], in experiment [10], in [11], in experiment [12] and in experiment [13] was inactive. In addition, the result in experiment [14], in experiment [15], in experiment [16] and in experiment [17] was inactive. Moreover, the potentiation in experiment [4] is 10% (active).

Take `NS(=O)(=O)c1ccc(NN=C2CCN(Cc3ccccc3)CC2)c([N+](=O)[O-])c1`: the result in experiment [1], in [2], in [3], in experiment [4], in experiment [5] and in experiment [6] was inactive. Moreover, the outcome in [7], in experiment [8], in experiment [9], in [10], in [11] and in [12] was inactive. Also, the outcome in experiment [13], in experiment [14], in experiment [16] and in [17] was inactive. In addition, the potentiation in experiment [15] was 16.3% (active).

On to `CCCCCOc1ccc2oc(=O)c3c(c2c1)CCCN3C(=O)CN1CCCC(C(=O)OCC)C1` (stereo not given), for which the result in experiment [1], in experiment [2], in experiment [3], in experiment [4], in experiment [5] and in experiment [6] was inactive. Moreover, the result in experiment [7], in [8], in experiment [9], in [10], in [11] and in experiment [12] was inactive. In addition, the outcome in experiment [13], in experiment [14], in experiment [16] and in experiment [17] was inactive. In addition, the potentiation in experiment [15] was 7.34% (active).

Consider `Cn1c(=O)c2c(nc(CN3CCc4ccccc4C3)n2Cc2ccc(F)cc2)n(C)c1=O`, for which the result in experiment [1], in [2], in experiment [3], in experiment [4], in experiment [5] and in experiment [6] was inactive. Further, the result in experiment [7], in experiment [8], in [9], in experiment [10], in [11] and in experiment [12] was inactive. Besides, the result in [13], in experiment [14], in experiment [16] and in [17] was inactive. Further, the potentiation in experiment [15] is 59.5% (active).

For the compound `Cc1cccc(Cn2c(=O)c3c(nc4n3CCCN4Cc3ccccc3)n(C)c2=O)c1`, the result in experiment [1], in experiment [2], in [5], in experiment [6], in [7] and in experiment [8] was inactive. For the same compound, the result in experiment [9], in [10], in [11], in experiment [12], in [13] and in experiment [14] was inactive. Besides, the outcome in experiment [16] and in [17] was inactive. The figures for the potentiation in [3], in experiment [4] and in experiment [15] were 14% (active), 120% (active) and 75.2% (active), respectively.

With `Cc1ccc(C)n1-c1ncc(Br)cn1`, the outcome in [1], in experiment [2], in experiment [3], in [5], in experiment [6] and in experiment [7] was inactive. The result in experiment [8], in [9], in experiment [10], in [11], in experiment [12] and in [13] was inactive. For the same compound, the result in experiment [14], in experiment [16] and in [17] was inactive. Moreover, the potentiation in experiment [4] is 10% (active); in [15], 31.9% (active).

With `Cc1cc(Nc2ccccc2O)c2ccccc2n1`, the outcome in experiment [1], in [2], in [3], in experiment [4], in experiment [5] and in experiment [6] was inactive. Besides, the outcome in [7], in experiment [8], in experiment [9], in experiment [10], in [11] and in experiment [12] was inactive. For the same compound, the result in experiment [13], in [14], in experiment [15], in [16] and in experiment [17] was inactive.

With `O=[N+]([O-])c1ccc(N2CCN(CCOc3nonc3-c3ccccc3)CC2)c(Cl)c1`, the result in [1], in experiment [2], in [5], in [6], in experiment [7] and in experiment [8] was inactive. Moreover, the result in experiment [9], in experiment [10], in experiment [11], in experiment [12], in experiment [13] and in experiment [14] was inactive. The outcome in experiment [16] and in experiment [17] was inactive. Also, the values for the potentiation in [3], in experiment [4] and in experiment [15] were 10% (active), 34% (active) and 20.3% (active), respectively.

Turning to `CCOCCCn1c(=S)[nH]c2cc(C(=O)NCCCN(CC)CC)ccc2c1=O`, the outcome in [1], in experiment [2], in [5], in experiment [6], in experiment [7] and in experiment [8] was inactive. Besides, the result in [9], in experiment [10], in experiment [11], in [12], in [13] and in experiment [14] was inactive. Also, the outcome in [16] and in [17] was inactive. Also, the figures for the potentiation in experiment [3], in experiment [4] and in experiment [15] were 18% (active), 10% (active) and 16.1% (active), respectively.

As for `CC(C)CCNC(=O)CCC(=O)NNc1nc2ccccc2c2nc(-c3ccccc3)nn12`, the outcome in experiment [1], in experiment [2], in experiment [3], in [4], in [5] and in experiment [6] was inactive. Further, the result in [7], in experiment [8], in [9], in experiment [10], in experiment [11] and in experiment [12] was inactive. The result in experiment [13], in [14], in [16] and in experiment [17] was inactive. Also, the potentiation in experiment [15] was 70.8% (active).

As for `CCOc1cc(N(CC)CC)ccc1/C=C(/C#N)c1nc2ccccc2[nH]1`, the result in experiment [1], in experiment [2], in [3], in experiment [4], in [5] and in [6] was inactive. The result in [7], in [8], in experiment [9], in experiment [10], in experiment [12] and in [14] was inactive. The result in experiment [15] and in experiment [17] was inactive. Further, the figures for the activation in experiment [11], in experiment [13] and in experiment [16] were 86% (active), 16.9% (active) and 31.5% (active), respectively.

On to `COc1ccc(S(=O)(=O)n2nc(OC(=O)c3ccccc3Br)cc2N)cc1`, for which the result in experiment [1], in experiment [2], in experiment [3], in experiment [4], in [5] and in experiment [6] was inactive. Further, the result in [7], in experiment [8], in [9], in experiment [10], in [11] and in experiment [12] was inactive. The outcome in [13], in experiment [14], in experiment [15], in [16] and in experiment [17] was inactive.

As for `Clc1cccc2c3c([nH]c12)CCNC3`, the outcome in [1], in [2], in experiment [3], in experiment [5], in experiment [6] and in experiment [7] was inactive. In addition, the result in [8], in experiment [9], in experiment [10], in experiment [11], in [12] and in [13] was inactive. In addition, the result in experiment [14], in experiment [16] and in [17] was inactive. The potentiation in experiment [4] is 38% (active); in [15], 40.3% (active).

Consider `CCOC(=O)c1c(C)n(-c2ccc(C)cc2)c2ccc(OCC(O)CNCC3CCCO3)cc12` (stereo not given), for which the outcome in experiment [1], in experiment [2], in [3], in experiment [4], in [5] and in [6] was inactive. The outcome in experiment [7], in experiment [8], in [9], in experiment [10], in experiment [11] and in experiment [12] was inactive. Besides, the outcome in experiment [13], in experiment [14], in experiment [16] and in [17] was inactive. In [15], the potentiation was 24.6% (active).
